High-throughput results (PubChem BioAssay)
PNC assembly inh: inhibitors of perinucleolar compartment assembly; activity change (PNC), negative = inhibition, % at 10 µM; PC3M PTB-GFP, PNC prevalence imaging, 16 h; hits give low values; AID 2417; 140,000 compounds, 3.1% hits;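 active = readout at or below -70, meaning at least 70% loss of cells showing the perinucleolar compartment, a nuclear body marking cancer cells; inconclusive = readout between -30 and a set limit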;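 note: plate controls were DMSO wells for no effect and camptothecin positive control wells for full effect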
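Compounds are pinned in duplicate onto adhered PC3M cells stably expressing GFP-tagged PTB and incubated 16 h at 37 C. Cells are then fixed, nuclei stained with Hoechst, and PNC-positive cells counted.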
HPGD inh: HPGD (human) dehydrogenase inhibition; purified HPGD, NADH fluorescence kinetic, PGE2 substrate; Potency, µM, without a hit: at the top dose activity change, negative = inhibition, usual class: inhibitors; 150,000 compounds, 4.3% hits; AID 894; note: potency is the fitted concentration of half-maximal effect
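20 nM HPGD preincubated 15 min at room temperature with compound in 50 mM Tris-HCl pH 8, 0.01% Tween 20. Started with 1 mM NAD+ and 30 uM prostaglandin E2; NADH fluorescence (360/450 nm) read 5 times over 30-s intervals, last minus first.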
ALOX12 inhib: 12-hLO (ALOX12) enzyme inhibition. Potency, µM (doses to about 57.1 µM), for inactives: at the highest dose activity change, negative = inhibition, most hits filed as inhibitors. 150,000 compounds, 0.12% hits. P18054. purified 12-hLO, xylenol orange hydroperoxide absorbance; active = well fitted curve in the direction sought with a large enough effect; inconclusive = small, poorly fitted or top-dose-only effect, or another doubt; inactive = no such curve, though single readings can be large; an effect the other way counts as inactive or inconclusive; note: potency is the fitted concentration of half-maximal effect; nearly all actives have a fitted effect of over 55% in size
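Lipoxygenase turnover measured by absorbance at 573 and 405 nm after Fe-XO development. Human 12hLO 150 nM, arachidonate 40 uM, pH 7.0 Hepes buffer with detergent; 15 min compound preincubation, 30 min reaction.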
ALDH1A1 inh: inhibitors of human aldehyde dehydrogenase 1A1. Purified ALDH1A1, NADH fluorescence, propionaldehyde substrate. 220,000 compounds, 7.3% hits. AID 1030. Potency, µM (titrated, usually from 75.3 µM), for the others: at the top dose activity, negative = inhibition, usual class: inhibitors. P00352;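 note: potency is the fitted concentration of half-maximal effect; plate controls were no enzyme wells and a reference inhibitor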
Target sequence (P00352 whole entry, looked up): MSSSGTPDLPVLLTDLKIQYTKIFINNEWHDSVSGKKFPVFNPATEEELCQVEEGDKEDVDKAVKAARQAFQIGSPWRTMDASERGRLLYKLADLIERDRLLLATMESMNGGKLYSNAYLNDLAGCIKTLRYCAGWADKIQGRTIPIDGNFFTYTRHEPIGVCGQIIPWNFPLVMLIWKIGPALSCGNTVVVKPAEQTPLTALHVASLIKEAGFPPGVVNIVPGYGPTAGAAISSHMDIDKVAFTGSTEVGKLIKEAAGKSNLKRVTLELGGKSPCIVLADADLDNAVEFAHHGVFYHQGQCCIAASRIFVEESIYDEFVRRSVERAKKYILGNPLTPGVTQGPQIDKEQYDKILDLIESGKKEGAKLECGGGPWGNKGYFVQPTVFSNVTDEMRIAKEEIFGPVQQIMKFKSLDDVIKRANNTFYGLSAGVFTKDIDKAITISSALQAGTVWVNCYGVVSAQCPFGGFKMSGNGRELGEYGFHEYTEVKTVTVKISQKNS
IMPase cell inh: membrane-permeable compound that blocks inositol monophosphatase; P97697; CHO-M1 cells, IP1 accumulation, HTRF TR-FRET ratio; inhibition (IP1 accumulation), % at 46.1 µM; 120,000 tested, under 10 active; AID 901; active = well fitted curve in the direction sought with a large enough effect in the signal ratio, not every such curve was filed as active; inconclusive = small, poorly fitted or top-dose-only effect, or a change in a side signal; inactive = no such curve, though single readings can be large or run the other way; the % refers to the signal ratio;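 note: cells stimulated with carbachol in lithium chloride buffer; plate controls were DMSO basal wells for no effect and reference inhibitor wells for full effect; higher means more IMPase inhibition seen as more IP1 and lower FRET ratio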
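The IP-One HTRF competitive assay in carbachol-stimulated CHO-M1 cells quantifies cellular IP1. Compounds spanned up to 46 uM final, and activity is expressed as AC50 from concentration-response fits of the ratio and donor data.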
IMPase Li cell: cell-permeable IMPase inhibitors with lithium potentiation; Potency, µM (series often up to 59.4 µM), without a hit: top-dose activity, negative = IMPase inhibition, most hits filed as inhibitors; CHO-M1 cells, IP1 TR-FRET (IP-One), carbachol + lithium; 210,000 compounds, 0.35% hits; AID 1457; active = well fitted curve in the direction sought with a large enough effect; inconclusive = small, poorly fitted or top-dose-only effect, or another doubt; inactive = no such curve, though single readings can be large; an effect the other way counts as inactive or inconclusive;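 note: IP1 builds up when IMPase is blocked and the TR-FRET signal falls; potency is the fitted concentration of half-maximal effect; plate controls were basal vehicle for no effect and high inhibitor control for full effect; nearly all actives have a fitted effect of over 50% in size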
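CHO cells stably expressing M1 receptor (2000/well) were cultured 16–30 h, then exposed to compounds with a small lithium addition for 30 min at 37C. IP1 was measured by TR-FRET competition; AC50 from Hill fits.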
* hit, by the source's call; ? = inconclusive; . = no result shown; [ ] = another dose, or the depositor's remark. In the library only some 11% were active in any assay of this set; here they are far more common. Unless noted, calls come from the whole dose curve; as a rule, active = well fitted inhibition curve with a large enough effect (not every such curve was filed as active); inconclusive = small, poorly fitted or top-dose-only effect, or another doubt; inactive = no such curve, though single readings can be large or run the other way. Unless noted, % is set by controls: 0 for no effect and ±100 for the full control effect.

SMILES | PNC assembly inh | HPGD inh | ALOX12 inhib | ALDH1A1 inh | IMPase cell inh | IMPase Li cell
Cc1cccc(N2C(=O)CC(SC(=Nc3ccccc3)Nc3ccccc3)C2=O)c1 (stereo unspecified) | 1.5 | -10.1% | 2.7% | -8.3% | 15.4 | 3.5%
COc1ccccc1-n1c(C)nc2cc(C(=O)O)ccc21 | 42.5 | -23.4% | 4.6% | -14.2% | ? | 11.5%[38.3 µM]
COc1ccc(C2C(C(=O)N3CC(C)CC(C)C3)c3ccccc3C(=O)N2C)cc1 (stereo unspecified) | 103.4 | -6.6% | 2.0% | -1.1% | 10.2 | 7.5%[38.3 µM]
CCOC(=O)c1sc(NC(=O)CSc2nc(C)cc(C)c2C#N)c(C#N)c1C | 79.5 | -28.7% | 10.4% | ? | 7.3 | -7.0%[38.3 µM]
Cc1cc(NC(=S)Nc2cccnc2)ccc1Br | . | . | . | 22.4µM* | . | 9.2%
CCC(C)[C@H](NC(=O)Nc1cccc(OC)c1)C(=O)OC (stereo partly specified) | 33.0 | -12.2% | -0.6% | 0.1% | -6.9 | -12.0%[38.3 µM]
COc1cccc(C2=CC(c3ccccc3)n3nnnc3N2)c1 (stereo unspecified) | 27.1 | ? | -4.8% | ? | -3.8 | -1.5%[38.3 µM]
O=C1CC(c2ccco2)Cc2nc(Nc3ccc(F)cc3)ncc21 (stereo unspecified) | 8.2 | -18.5% | -17.2% | 10µM* | -5.1 | 34.4%[38.3 µM]
Brc1ccc(C2Nc3cccc4cccc(c34)N2)o1 | 8.4 | ? | -5.9% | 4.47µM* | 1.6 | 9.7%[38.3 µM]
Cc1cccc(OCCCC(=O)NC(C)c2ccccc2)c1 (stereo unspecified) | -5.2 | -15.2% | -6.9% | -2.8% | 8.3 | 16.5%[38.3 µM]
CC(C)C(=O)NCCCc1ccccc1 | -17.8 | -15.0% | -10.2% | 6.1% | ? | -4.0%[38.3 µM]
CC(=O)Nc1ccc(S(=O)(=O)NC2=C(N3CCN(c4ccc(F)cc4)CC3)C(=O)c3ccccc3C2=O)cc1 | 0.6 | -23.4% | -12.8% | 7.08µM* | 21.7 | 54.3%[38.3 µM]
COCC(=O)N/N=C/c1ccc(Sc2nc3ccccc3s2)o1 | 69.6 | -27.4% | 4.9% | ? | 0.0 | -14.2%[38.3 µM]
CN(C)c1nc(-c2ccccc2C(F)(F)F)nc2ccccc12 | . | . | . | -6.5% | . | 7.4%
CCN(C#N)c1nc(NC(C)C)nc(NC(C)(C)C)n1 | . | . | . | -3.5% | . | 6.5%
O=C(Nc1ccc(Cl)cc1)N[C@@H]1c2c(ccc3ccccc23)OC[C@@H]1CO | -106.0* | -6.5% | -11.9% | 6.7% | -3.4 | -2.0%[38.3 µM]
Cc1cc(=O)[nH]c(/N=C(\N)Nc2ccc(Cl)cc2)n1 | . | -7.2% | -3.8%[11.4 µM] | -8.3%[13.5 µM] | . | -6.9%
COc1ccc(Cl)cc1-n1c(C)cc(C(=O)O)c1C | -22.5 | 12.6µM* | -1.0% | ? | 5.3 | 5.5%[38.3 µM]
O=C(NNC(=O)c1cccs1)Nc1cccc(Cl)c1 | 13.7 | -14.4% | 3.4% | 1.3% | 4.8 | -0.1%[38.3 µM]
Clc1ccc(-c2nc3sccn3c2/C=N/OCc2ccc(Cl)c(Cl)c2)cc1 | . | . | . | 6.0% | . | -7.4%
CCCn1[nH]cc(SC)c(=O)c1=O | ? | -6.3% | -18.9% | 22.4µM* | 8.8 | -0.6%[38.3 µM]
Cc1ccc(C)c(N2CCN(C(=O)c3cc4cc5ccc(C)cc5nc4s3)CC2)c1 | . | . | . | . | -3.4 | .
Cc1cc(NC(=O)c2cc3ccccc3o2)cc(C)c1OCC(=O)N1CCOCC1 | -22.3 | -24.7% | 6.1% | -12.7% | 1.0 | 4.9%
COc1ccc(OC[C@@H](CO)OC)cc1 | . | . | . | 13.8%[13.5 µM] | . | .
COc1ccc(/C=N/n2c(-c3ccco3)nc3ccccc3c2=O)cc1 | -100.0* | -15.4% | -1.5% | 10.1% | 0.2 | -0.9%
CCc1ccccc1NC(=O)C(C#N)Cc1cccnc1 (stereo unspecified) | -82.1* | -3.1% | 5.3% | 3.0% | -1.1 | 6.9%
COc1ccc(C2NC(C(=O)O)Cc3c2[nH]c2ccccc32)cc1OC (stereo unspecified) | -97.7* | -23.3% | ? | ? | -0.2 | 16.8%[38.3 µM]
O=C(COC(=O)c1ccc([N+](=O)[O-])s1)NCc1ccc(F)cc1 | -1.9 | -1.5% | -1.8% | 7.08µM* | . | 4.1%
CN1CCc2cccc3c2C1Cc1ccc(O)c(O)c1-3 (stereo unspecified) | . | 5.01µM* | -6.2% | ? | . | 18.7%
C=CC[C@@H]1C=C[C@@H](O/N=C(/C)CCC(=O)OC[C@@H]2O[C@H](C#Cc3ccccc3)C=C[C@@H]2Oc2ccc(C)cc2)[C@@H](CO)O1 | . | . | . | 10.3%[13.5 µM] | . | .
